The source of these data is PubChem BioAssay (NCI).

The panel holds about 83,000 compounds, 20% with a hit somewhere; the sample as a whole holds those more often.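 Values shown are percent growth following 48 h exposure of cells in 96-well plates to a single concentration of compound; below 10 was considered active.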 Values without a mark were called inactive. Activity calls are given as the source filed them.

The subject of the experiment is MDA-MB-468 breast. In words: NCI-60 one-dose screen, 48 h (100 = growth as untreated, 0 = no growth, -100 = all killed). The note with it: 10 µM unless noted.
In the case of `O=C(NNc1nc(Cl)nc(N2CCN(C(c3ccccc3)c3ccccc3)CC2)n1)c1ccccc1`, the growth was -47.2% (active).
To `O=C(N/N=C\c1ccc([N+](=O)[O-])cc1)c1ccc2nc(-c3ccc(Br)cc3)[nH]c2c1` belongs -33% (active); to `COc1cc(C2C=C(C)N=C3SC=CN32)cc(OC)c1OC` (stereo not given), 97.5%; to `O[C@@H]1CO[C@H]2[C@@H]1OC[C@@H]2O`, 96.3%.
To `[2H]C([2H])([2H])Oc1ccc(/C=C/C(=O)/C=C(/C=C/c2ccc(OC([2H])([2H])[2H])c(OC([2H])([2H])[2H])c2OC([2H])([2H])[2H])OB(F)F)c(OC([2H])([2H])[2H])c1OC([2H])([2H])[2H]` belongs 65%; to `CN(C)CCCOc1c2ccc(Cl)cc2nc2c1oc1ccccc12`, -39.8% (active); to `c1ccc2c(c1)CCCc1nnc3nc4ccccc4n3c1-2`, 29.9%.
Take `O=c1nc(Nc2ccc([N+](=O)[O-])cc2O)sc2ccccc12`: the growth was 34.3%.
To `CCCCCC(C)(CC(=O)O)CC(=O)O` belongs 95.3%; to `O=C1N(Cc2ccccc2Cl)c2ccccc2C12NN=C(c1cccc(Cl)c1)S2` (stereo not given), -29.6% (active); to `Cc1ccc(S(=O)(=O)NNC(=O)/C(=C\c2ccc(Cl)cc2)c2nc3ccccc3s2)cc1`, 111%.
As for `CC1(C)CC(=O)CC2(C1)N=C(N)Nc1nc3ccccc3n12` (stereo not given), the growth is 107%.
Consider `O=C(O)c1ccc(CNc2ccc(C(=O)CCl)cc2)cc1`, for which the growth was 63.8%.
With `O=C(Nc1cccc(Cl)c1)Nc1ncc(CCNc2ncnc3ccsc23)s1`, the growth was 6.87% (active).
In the case of `Cc1ccc(Cc2cnc(NC(=O)/C=C/c3cccc(C)c3)s2)cc1`, the growth was 1.34% (active).
To `C=CC(=O)Nc1cccc(Nc2nc(SC)nc(-c3cccc([N+](=O)[O-])c3)c2C#N)c1` belongs 55.9%; to `OC(CN1CCCC2CCCCC21)c1cc2ccccc2c2ccccc12` (stereo not given), -24.4% (active); to `CCCSc1ccc2nc(NC(=O)OC)[nH]c2c1`, -7.05% (active).
For `O=C1c2c(c3c4cccnc4[nH]c3c3ccc4ccccc4c23)C(=O)N1O`, the growth was 45.5%.
In the case of `Cc1ccccc1NC(=O)NC(CC(N)=O)c1ccc2c(c1)nc(-c1cccc(Oc3ccc(C(C)(C)C)cc3)c1)n2CCCN1CCCCC1C` (stereo not given) it was -78.8% (active).
To `O=C1/C(=C\c2cccn2Cc2ccc(Cl)cc2)c2ccccc2N1c1c(Cl)cccc1Cl` belongs -27.9% (active).
On to `COc1ccc(-c2nn(-c3cccc(NC(=O)Nc4ccccc4)c3)cc2-c2ccncc2)cc1Cl`, for which the growth was 29.4%.
To `COc1cc(/C=C/c2cc(/C=C/c3ccc(O)c(OC)c3)n(C(=O)Nc3ccc(C)cc3)n2)ccc1O` belongs -29.1% (active).
For `Cc1ccc(S(=O)(=O)N2CCCC2CO)cc1` (stereo not given), the growth was 86.3%.
To `O=c1oc2ccc(I)cc2c(=O)n1-c1ccc(Br)cc1F` belongs -2.16% (active); to `O=C(Nc1cccc(-n2cc(-c3ccncc3)c(-c3ccc(O)c(Cl)c3)n2)c1)c1cccc(C(F)(F)F)c1`, 34.3%; to `COc1cc2nc3cc([N+](=O)[O-])ccc3c(NCCCNCCO)c2cc1OC`, -49.4% (active).
With `NS(=O)(=O)Oc1ccc(-c2sc3cc(O)ccc3c2C(=O)c2ccc(OCCN3CCCCC3)cc2)cc1`, the growth was 95.1%.
On to `COc1ccc2c(c1)[n+]([O-])c(C(=O)/C=C/C=C(\Cl)c1cc(OC)c(OC)c(OC)c1)c(C)[n+]2[O-]`, for which the growth is 62.2%.
`CCCCc1n(Cc2ccc3ccccc3c2)c2ccccc2[n+]1Cc1ccc2ccccc2c1`: the growth was -78.1% (active).
In the case of `COc1cc(OC)c(/C=C/C(=O)c2c(OC)cc(OC)cc2OC)c(OC)c1` it was 14%.
In the case of `O=c1ncc(-c2ccc(C(F)(F)F)cc2)c(NC2CCCCCC2)[nH]1` it was 11.8%; in that of `CCOc1ccc(C(=O)NCC(C)C)cc1`, 105%.
In the case of `COc1ccc2c(c1)OC1=C(C(=O)OC1)C2c1cc(OC)c2c(c1)OCO2` (stereo not given), the growth is -7.16% (active).
As for `O=C1/C(=C/c2ccc([N+](=O)[O-])o2)Oc2ccc(Cl)cc21`, the growth was -34.5% (active).
In the case of `O=c1c2cc(F)ccc2sc2c(NCCN3CCOCC3)nc3ccccc3c12` it was 71.3%.
In the case of `O=C1NC(=O)C(c2cnc3ccccn23)=C1c1cn2c3c(cc(F)cc13)CN(C(=O)N1CCCCC1)CC2`, the growth was 47.6%.
To `FC(F)(F)c1cc(-c2nnc3n2N=C(Cl)CS3)cc(C(F)(F)F)c1` belongs 84.4%.
On to `Cc1nc(Nc2cn[nH]c2C(=O)Nc2ccc(CN3CCN(C)CC3)cc2)c2ccsc2n1`, for which the growth is 104%.
To `N#C/C(=C\c1ccc(-c2ccc(Br)cc2)o1)c1nc(-c2cccs2)cs1` belongs 6.37% (active).
